These results are taken from PubChem BioAssay AID1565 (Sanford-Burnham Center for Chemical Genomics, 2009).

The campaign covered roughly 290,000 compounds. About 3,200 (1.1%) were called active. The sample as a whole holds a higher share of actives than the screen did. Unmarked numbers belong to inactive results. Cut-off read from the data, not from the text of the source: active = inhibition above about 60%; inactive = the rest.

In this assay the target is Phosphoethanolamine/phosphocholine phosphatase (Homo sapiens) (UniProt Q8TCT1). Briefly: PubChem AID 1565. To be noted: recombinant PHOSPHO1, absorbance phosphatase assay; at 13.3 µM; stronger effect = higher value.
Phosphoethanolamine/phosphocholine phosphatase (Homo sapiens), sequence (Q8TCT1 whole entry, looked up): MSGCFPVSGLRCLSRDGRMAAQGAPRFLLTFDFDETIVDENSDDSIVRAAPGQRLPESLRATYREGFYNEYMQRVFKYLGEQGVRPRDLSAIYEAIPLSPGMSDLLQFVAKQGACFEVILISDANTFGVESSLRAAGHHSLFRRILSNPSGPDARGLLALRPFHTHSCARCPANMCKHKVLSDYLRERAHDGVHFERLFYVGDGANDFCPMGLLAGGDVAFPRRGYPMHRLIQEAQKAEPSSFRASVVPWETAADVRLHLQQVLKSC
As usually defined, the inhibition is the change of the read-out against control, counted positive when it falls. Consider `CC(C)(C)c1ccc(OC(=O)N2CCCCC2)cc1`, for which the inhibition was 27.4%.

Regarding `Cc1cccc(NC(=O)N2CC3CC(C2)c2cccc(=O)n2C3)c1` (stereo not given), the inhibition is 41.8%. The figure for `CC1=CC(=Cc2sc3ccccc3[n+]2C)C=C(C)O1` is 5.9%; for `O=C(O)c1ccccc1NC(=O)C1C2CCC(O2)C1C(=O)O` (stereo not given) it is 28.7%; for `COc1ccccc1N=C1SCCCN1C` it is 85.5% (active). The figure for `O=c1[nH]c(CN2CC=C(c3ccccc3)CC2)nc2scc(-c3cccs3)c12` is 50.8%. As to `O=c1c2ccccc2nc(/C=C/c2ccc(F)cc2)n1-c1ccccc1O`, the inhibition is 38.1%. For the molecule `CCN(CC)CCOC(=O)c1cc2cc(COC)ccc2o1`, the inhibition is 94.9% (active). For `COc1cccc(CN2CCCC(C(=O)c3ccccc3SC)C2)c1O` (stereo not given), the inhibition is 12.9%.

`O=c1c2ccccc2nc(-c2ccco2)n1-c1ccc(Br)cn1`: the inhibition is -3.3%. The result for `COc1cccc(N2C(=O)NC(=O)/C(=C\c3ccc([N+](=O)[O-])s3)C2=O)c1` reads -60.1%. Regarding `CCOC(=O)c1c(-c2ccccc2)oc2ccc(OC(=O)N(C)C)cc12`, the inhibition is -3.7%. On to `COCc1cc(OC(=O)N(C)C)nc(-c2ccc(C)c(Cl)c2)n1`, for which the inhibition was 20.3%. As to `COc1ccc(Br)cc1CNCCc1cccc(Cl)c1`, the inhibition is 13.9%. The result for `C[N+]12CN3CN(CN(C3)C1)C2` reads -34.4%. The result for `O=c1c2ccccc2nc(-c2ccccc2)n1-c1ccccn1` reads 32.4%.

Consider `c1ccc(CCNC2CCCCCC2)cc1`, for which the inhibition was 31.6%. The result for `COc1ccc(N2C(=O)/C(=C/c3ccco3)C(=O)NC2=S)cc1` reads -112%; that for `COC(=O)N(c1ccc(OC)cc1)P1(=S)OCCC(C)O1` (stereo not given), 65.4% (active). The result for `Cc1ccc(-n2c(-c3ccc([N+](=O)[O-])cc3)nc3ccccc3c2=O)cc1` reads -3.5%. For `O=[N+]([O-])c1ccc(C2C3C(c4ccccc4)=NC4(CCCCC4)N32)cc1` (stereo not given), the inhibition is 64.6% (active).

On to `Cc1nc2ccccn2c1P(=S)(N1CCCCC1)N1CCCCC1`, for which the inhibition was 15.2%. The figure for `COc1ccccc1N=Nc1c(O)[nH]c(=S)[nH]c1=O` is 11.7%. On to `Cc1ccc(-c2nc3ccccc3c(=O)n2-c2ccc(Br)cn2)cc1`, for which the inhibition is 68.6% (active). With `Cc1cc(=O)oc2c(C)c(OCC(=O)N3CCN(Cc4ccc5c(c4)OCO5)CC3)ccc12`, the inhibition is 27.9%.
